Compounds with a hit are over-represented: about 21% of the library has one in this group of screens.
Cycloheximide cs: counter-screen for Shiga toxin inhibitors: cycloheximide protein synthesis inhibition. max response, %. cell reporter, cycloheximide protein synthesis inhibition counterscreen. 300,000 tested, 12% active; in the data active = max response mostly above about 13%, no sharp cut-off; inactive = mostly below about 14%; also: read at 38.3 µM for the half of the compounds with a filed dose
Pf growth 96h: P. falciparum growth inhibition at 96 hours; P. falciparum luciferase reporter growth, 96 h; Potency, µM (top dose mostly 28.7 µM), usual class: inhibitors; 320,000 tested, 6.9% active; AID 504834
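96 h incubation, 37 C, 5% CO2, of luciferase-reporter P. falciparum-infected RBCs (2% hematocrit, 0.05% parasitemia final) with test compounds; endpoint luminescence.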
Shiga toxin inh: inhibitors of Shiga toxin in Vero cells. Vero cells, Shiga toxin protein synthesis inhibition reporter. 290,000 tested, 9.2% active. inhibition, % at 38.7 µM; in the data active = inhibition mostly above about 28%, no sharp cut-off; inactive = mostly below about 43%
Pf growth 48h: P. falciparum growth inhibition at 48 hours (one generation); P. falciparum luciferase growth in erythrocytes, 48 h; Potency, µM (doses to about 28.7 µM), actives largely listed as inhibitors; 310,000 tested, 5.9% active; AID 504832
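In quantitative HTS format, infected erythrocytes bearing luciferase-reporter parasites were treated for a single generation at 37 C. Luminescence after adding detection reagent served as the growth measure.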
Of the large screens only hits and unclear results are named; the others gave an inactive call. Unless noted, calls follow the shape of the dose curve; as a rule, active = well fitted inhibition curve with a large enough effect; inconclusive = small, poorly fitted or top-dose-only effect, or another doubt; inactive = no such curve, though single readings can be large or run the other way.

CCCCCCCNC(=O)C1(CC2CC(c3cccc(Br)c3)=NO2)CCN(C(=O)CCCCCBr)CC1 (stereo not given)	Pf growth 96h inconclusive, Pf growth 48h 13µM (no result: Cycloheximide cs, Shiga toxin inh)
O=C(CC(=O)N/N=C/c1c(F)cccc1Cl)NCCc1ccccc1	Pf growth 96h inconclusive
C#CCNC(=O)/C=C/c1ccc(C)cc1	Cycloheximide cs 36
COc1ccccc1N1C(=O)CC(Sc2n[nH]c(-c3cccc(C)c3)n2)C1=O (stereo not given)	none
Cc1ccc(Cn2c(N)nc3ccccc32)cc1	none
Cc1cc(C(=O)Nc2ccc(N3CCOCC3)cc2)c2ccccc2n1	Pf growth 96h 13µM, Pf growth 48h 9.3µM
O=Cc1ccccc1OCCOc1ccc([N+](=O)[O-])cc1	Cycloheximide cs 25.6, Pf growth 96h inconclusive
Cc1ccc(S(=O)(=O)NCc2ccccc2)cc1C(=O)NCc1ccccn1	none
Cc1ccc(S(=O)(=O)CCC(=O)NCc2ccccc2F)cc1	none (no result: Cycloheximide cs, Shiga toxin inh)
CCc1ccccc1OCC(=O)Nc1ccc(F)c(S(=O)(=O)N2CCOCC2)c1	Pf growth 96h 13.1µM, Pf growth 48h inconclusive (no result: Cycloheximide cs, Shiga toxin inh)
Cc1cc(-n2c(SCC(=O)NCCC3=CCCCC3)nc3n[nH]c(C)c3c2=N)ccc1Cl	Pf growth 96h 4.7µM, Pf growth 48h inconclusive
CCOC(=O)N1CCN(C(=O)CS(=O)(=O)c2cn(Cc3ccccc3C)c3ccccc23)CC1	none (no result: Pf growth 96h)
CCOc1ccc(NC(=O)Nc2ccccc2C(N)=O)cc1	Cycloheximide cs 29, Shiga toxin inh 46
CCN1CCC(N2CCN(c3ccccc3OC)CC2)CC1	Pf growth 96h inconclusive
NC(=O)c1nsc(C(=O)N(CC(=O)NC2CCCCC2)Cc2ccc(F)cc2)c1N	Cycloheximide cs 53.2, Shiga toxin inh 116.5
O=C(Nc1ccc(SC(F)F)cc1)c1ccccc1F	Cycloheximide cs 45, Shiga toxin inh 92
Cc1nc(SCC(=O)O)c2oc3ccccc3c2n1	Pf growth 96h inconclusive
C=CCN1C(=O)c2ccccc2Sc2ccc(C(=O)NCC(OC)OC)cc21	Pf growth 96h inconclusive, Pf growth 48h inconclusive
CN1CCC(=O)N([C@H](CSc2ccc(Br)cc2)Cc2ccccc2)CC1	Pf growth 96h 3.29µM, Pf growth 48h 9.28µM
Nc1nc(SCC(=O)Nc2ccc([N+](=O)[O-])cc2)[nH]c(=O)c1NC(=O)c1ccc(Br)cc1	Pf growth 96h inconclusive
Cc1ccc(C2SCCN2C(=O)c2ccc([N+](=O)[O-])cc2)cc1 (stereo not given)	Pf growth 48h inconclusive
COc1ccc(Nc2cccc(Cl)c2)c(C(=O)O)c1	none
O=C(c1cc(Br)c(Br)s1)N1CCN(c2ccccn2)CC1	Pf growth 96h inconclusive
CC(C)CCNCC1OCc2ccccc2CO1	none
CCOc1ccc(C(=O)NCC(=O)NCC(c2ccc(OC)cc2)N2CCOCC2)cc1OCC (stereo not given)	none (no result: Cycloheximide cs, Shiga toxin inh)
COc1ccccc1C(=O)OCC(=O)Nc1ccc(Cl)cn1	Cycloheximide cs 27
O=C(Nc1cccc(O)c1)c1cccc(S(=O)(=O)N2CCCCCC2)c1	Cycloheximide cs 23, Shiga toxin inh 44
CC(C)CC(=O)NC(=S)Nc1ccc(N2CCN(C(=O)c3cccs3)CC2)cc1	Pf growth 96h inconclusive, Pf growth 48h 10µM
CCSc1nnc(-c2ccc(Cl)cc2Cl)o1	Cycloheximide cs 57, Shiga toxin inh 85 (no result: Pf growth 48h)
CCOC(=O)C1CCN(C(=O)CCc2nnc3ccc(N4CCC(C)CC4)nn23)CC1	Pf growth 48h inconclusive
Cn1nc(C(=O)Nc2cccc(C(F)(F)F)c2)c2ccccc2c1=O	Pf growth 48h inconclusive
Cc1cc(NC(=O)c2cccc(S(=O)(=O)N3CCCCCC3)c2)no1	Pf growth 96h 8.3µM (no result: Pf growth 48h)
COc1ccc(Cl)cc1C(Nc1cccnc1)c1ccc2cccnc2c1O (stereo not given)	Pf growth 96h inconclusive, Pf growth 48h 5.2µM
COc1ccc(-c2nnc(SCC(=O)c3cc(C)n(Cc4cccs4)c3C)o2)cc1	none (no result: Pf growth 96h)
CC(C)CCOP(N)(=O)Oc1ccccc1Cl (stereo not given)	Pf growth 48h inconclusive
Cc1cccc(N2C(=O)N3[C@H](c4ccc(Cl)cc4)[C@@H]4C(=O)N(C5CCCCC5)C(=O)[C@@H]4[C@]3(Cc3ccc(Cl)cc3)C2=O)c1	Pf growth 96h inconclusive, Pf growth 48h inconclusive
CC(C)=CC(=O)OCC(=O)Nc1ccc(Cl)cn1	Cycloheximide cs 19 (no result: Pf growth 96h)
CCOC(=O)c1cc(C#N)c(C)nc1N(CC)CC	none
CCCCOC(=O)CSC1=C(C#N)C(c2cccnc2)C(C(=O)OCC)=C(c2ccccc2)N1 (stereo not given)	Pf growth 96h inconclusive, Pf growth 48h inconclusive
CCN(CC)CCn1c2c(c(SCC(=O)Nc3ccc(C)c(F)c3)nc1=O)CCCC2	Pf growth 96h inconclusive, Pf growth 48h 7.4µM (no result: Cycloheximide cs, Shiga toxin inh)
CCCCCCNC(=O)N[C@H](Cc1ccc(O)cc1)C(=O)NCCC[C@H]1CN2C(=NC[C@H]2CCC)N1CC1CCC1	Pf growth 96h 2.9µM, Pf growth 48h 7.4µM

Compound activity as filed in PubChem.
